Data taken from PubChem BioAssay (EPA / NIEHS).
Where a structure was tested more than once in an assay, its records may differ in their call. Activity calls are given as the source filed them. Rule for the calls: active = hit-call score of the fitted dose curve at least 0.9, where 1 is the maximum; inactive = score below 0.9.

Tests used:
[1] = ATG_EGR_CIS: Attagene CIS-FACTORIAL HepG2 Assay for human Early Growth Response 1 (EGR1) (AID 2282938); settings: HepG2 Attagene CIS-FACTORIAL EGR reporter mRNA; actives raise or lower the signal
In short: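 Read-out: fluorescent reporter-mRNA fragments resolved by capillary electrophoresis after RT-PCR, 24 h post-dose in transiently transfected HepG2. Endogenous transcription-factor activity reported via cis-element-regulated reporter units; gain or loss fitted relative to DMSO.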

[2] = ATG_M_19_CIS: Attagene CIS-FACTORIAL HepG2 Assay for M19 Transcription Factor (Internal Marker) (AID 2282939); settings: HepG2 Attagene CIS-FACTORIAL M19 internal marker reporter; actives raise or lower the signal
In short: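 Signals come from fluorescence of labelled reporter-specific PCR fragments resolved by capillary electrophoresis, following 24 h treatment of HepG2 cells transfected with cis-promoter reporter units; activity was fitted in both directions relative to DMSO.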

[3] = ATG_ERE_CIS: Attagene CIS-FACTORIAL HepG2 Assay for Estrogen Response Element (ERE) (AID 2282940); settings: HepG2 ERE cis-reporter, Attagene RNA transcript; actives raise or lower the signal
In short: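 Fluorescence of capillary-separated, FAM-labelled reporter cDNA fragments indicates reporter mRNA levels in HepG2 cells exposed to chemicals for 24 h. Transient transfection with cis-regulated units; data fitted in both directions against DMSO.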

[4] = ATG_Ets_CIS: Attagene CIS-FACTORIAL HepG2 Assay for human Erythroblast Transformation Specific (ETS) (AID 2282941); settings: HepG2 ETS cis-reporter transcription; AC50: actives raise or lower the signal unless noted; outcome: actives raise or lower the signal unless noted
In short: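 HepG2 cells transfected with multiple cis-regulated reporter units measuring endogenous ETS-driven transcription, 24 h after dosing. Reporter mRNA quantified by RT-PCR with capillary electrophoresis; bidirectional fit relative to DMSO.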

[5] = biological target: Hepatocyte nuclear factor 3-beta (Homo sapiens) (UniProt Q9Y261); assay: ATG_FoxA2_CIS: Attagene CIS-FACTORIAL HepG2 Assay for human Forkhead box A2 (FOXA2) (AID 2282942); settings: HepG2 cis-reporter transcription factor activity, 24 h; actives raise or lower the signal
Chain of Hepatocyte nuclear factor 3-beta (Homo sapiens) (Q9Y261 whole entry, looked up): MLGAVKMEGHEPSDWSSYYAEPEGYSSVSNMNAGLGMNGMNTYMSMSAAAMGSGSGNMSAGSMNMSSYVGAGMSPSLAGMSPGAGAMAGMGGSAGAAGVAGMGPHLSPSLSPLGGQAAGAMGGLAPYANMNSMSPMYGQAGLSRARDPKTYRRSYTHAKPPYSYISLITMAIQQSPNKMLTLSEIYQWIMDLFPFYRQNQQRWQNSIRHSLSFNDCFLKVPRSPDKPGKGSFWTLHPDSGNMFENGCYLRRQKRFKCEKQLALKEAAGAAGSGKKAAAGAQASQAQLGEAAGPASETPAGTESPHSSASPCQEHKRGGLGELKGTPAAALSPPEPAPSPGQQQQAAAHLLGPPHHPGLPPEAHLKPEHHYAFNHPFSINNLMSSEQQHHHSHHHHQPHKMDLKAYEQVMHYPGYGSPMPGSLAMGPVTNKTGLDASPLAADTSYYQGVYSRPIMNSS
In short: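 Readout: fluorescent reporter transcripts resolved by capillary electrophoresis after RT-PCR. Transiently transfected HepG2, 24 h compound exposure, endogenous TF activity at cis promoter elements. Gain or loss of signal fitted relative to DMSO.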

[6] = ATG_FoxO_CIS: Attagene CIS-FACTORIAL HepG2 Assay for human Forkhead box O (FoxO) (AID 2282943); settings: HepG2 Attagene cis-reporter, FoxO element, mRNA; actives raise or lower the signal
In short: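 HepG2, transient MRTU transfection (cis element, endogenous TFs). Dose 24 h. TriZol RNA → oligo(dT) RT → PCR → 6-FAM primer extension → HpaI cut → CE. Gain/loss vs DMSO.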

[7] = ATG_GATA_CIS: Attagene CIS-FACTORIAL HepG2 Assay for human GATA Binding Protein (AID 2282944); settings: HepG2 GATA cis-element reporter, Attagene multiplex mRNA; actives raise or lower the signal
In short: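 After transfecting HepG2 cells with multiple cis-regulated reporter units, chemicals are dosed for 24 h; isolated RNA undergoes RT-PCR and fluorescent labeling before capillary electrophoresis, with activity expressed against DMSO.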

[8] = ATG_GLI_CIS: Attagene CIS-FACTORIAL HepG2 Assay for human Zinc Finger Protein GLI1 (AID 2282945); settings: HepG2, Attagene cis-factorial reporter mRNA, GLI element; actives raise or lower the signal
In short: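 Bidirectional curve fits relative to DMSO, using reporter mRNA levels from RT-PCR plus capillary electrophoresis. Cells were HepG2 transiently carrying cis-regulated reporter constructs, harvested 24 h after dosing.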

[9] = biological target: Bile acid receptor (Homo sapiens) (UniProt Q96RI1); assay: ATG_IR1_CIS: Attagene CIS-FACTORIAL HepG2 Assay for human Nuclear Receptor Subfamily 1 Group H Member 4 (NR1H4), IR1 submotif (AID 2282946); settings: IR1 reporter transcription, actives raise or lower the signal
Chain of Bile acid receptor (Homo sapiens) (Q96RI1 whole entry, looked up, the tested form may be a part): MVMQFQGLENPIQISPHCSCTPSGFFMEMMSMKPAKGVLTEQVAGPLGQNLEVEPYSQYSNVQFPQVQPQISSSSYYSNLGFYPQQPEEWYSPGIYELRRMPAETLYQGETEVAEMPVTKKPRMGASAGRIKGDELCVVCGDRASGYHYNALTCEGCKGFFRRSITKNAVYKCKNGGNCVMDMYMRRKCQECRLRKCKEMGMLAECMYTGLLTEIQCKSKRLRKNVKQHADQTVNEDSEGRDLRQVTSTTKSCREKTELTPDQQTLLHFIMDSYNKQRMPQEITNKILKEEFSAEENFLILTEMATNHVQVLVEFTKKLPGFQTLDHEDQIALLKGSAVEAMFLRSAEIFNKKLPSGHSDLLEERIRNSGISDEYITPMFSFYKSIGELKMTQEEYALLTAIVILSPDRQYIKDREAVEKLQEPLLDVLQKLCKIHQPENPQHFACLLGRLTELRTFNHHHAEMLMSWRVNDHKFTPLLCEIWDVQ
In short: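 Cells (human HepG2) carry transiently transfected cis-promoter reporter transcription units. Compounds are incubated 24 h, total RNA is reverse-transcribed and amplified, and labelled fragments are resolved by capillary electrophoresis. Curves use DMSO as baseline.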

[10] = ATG_GRE_CIS: Attagene CIS-FACTORIAL HepG2 Assay for human Glucocorticoid Response Elements (GRE) (AID 2282947); settings: HepG2 GRE cis-reporter, Attagene multiplex mRNA; AC50: actives raise or lower the signal unless noted; outcome: actives raise or lower the signal unless noted
In short: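 Assay uses human hepatoma HepG2 cells transfected with cis-promoter reporter units, exposed 24 h. mRNA from reporters detected by RT-PCR plus capillary electrophoresis; DMSO serves as negative control and baseline.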

[11] = ATG_ISRE_CIS: Attagene CIS-FACTORIAL HepG2 Assay for human Interferon Regulatory Factor 1 (IRF1) binding to an Interferon-Stimulated Response Element (ISRE) (AID 2282948); settings: HepG2 ISRE cis-reporter (Attagene), mRNA transcription readout; actives raise or lower the signal
In short: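 Transiently transfected HepG2 cells carrying cis-element reporter units, dosed 24 hours. Reporter mRNA quantified by RT-PCR, fluorescent primer extension, HpaI digestion and capillary electrophoresis. Bidirectional fitting relative to DMSO.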

[12] = ATG_M_32_CIS: Attagene CIS-FACTORIAL HepG2 Assay for M32 Transcription Factor (Internal Marker) (AID 2282949); settings: HepG2 Attagene cis-factorial M32 reporter, mRNA; actives raise or lower the signal;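 note: background control marker of the multiplexed CIS panel rather than a real target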
In short: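 Internal background marker read-out: RT-PCR/capillary electrophoresis fluorescence of reporter transcripts from transiently transfected HepG2 cells after 24 h chemical exposure. Activity fitted bidirectionally relative to DMSO negative control.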

[13] = ATG_M_06_CIS: Attagene CIS-FACTORIAL HepG2 Assay for M06 Transcription Factor (Internal Marker) (AID 2282950); settings: HepG2 Attagene CIS-FACTORIAL M06 internal marker reporter; actives raise or lower the signal
In short: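 HepG2 liver cells, 24 h exposure. Reporter transcripts from transfected cis-element constructs quantified by RT-PCR/capillary electrophoresis fluorescence. Bidirectional curve fit against DMSO.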

[14] = biological target: Hypoxia-inducible factor 1-alpha (Homo sapiens) (UniProt Q16665); assay: ATG_HIF1a_CIS: Attagene CIS-FACTORIAL HepG2 Assay for human Hypoxia Inducible Factor 1 (HIF1A) (AID 2282951); settings: HepG2 Attagene cis-factorial HIF1a reporter transcription; actives raise or lower the signal
Chain of Hypoxia-inducible factor 1-alpha (Homo sapiens) (Q16665 whole entry, looked up): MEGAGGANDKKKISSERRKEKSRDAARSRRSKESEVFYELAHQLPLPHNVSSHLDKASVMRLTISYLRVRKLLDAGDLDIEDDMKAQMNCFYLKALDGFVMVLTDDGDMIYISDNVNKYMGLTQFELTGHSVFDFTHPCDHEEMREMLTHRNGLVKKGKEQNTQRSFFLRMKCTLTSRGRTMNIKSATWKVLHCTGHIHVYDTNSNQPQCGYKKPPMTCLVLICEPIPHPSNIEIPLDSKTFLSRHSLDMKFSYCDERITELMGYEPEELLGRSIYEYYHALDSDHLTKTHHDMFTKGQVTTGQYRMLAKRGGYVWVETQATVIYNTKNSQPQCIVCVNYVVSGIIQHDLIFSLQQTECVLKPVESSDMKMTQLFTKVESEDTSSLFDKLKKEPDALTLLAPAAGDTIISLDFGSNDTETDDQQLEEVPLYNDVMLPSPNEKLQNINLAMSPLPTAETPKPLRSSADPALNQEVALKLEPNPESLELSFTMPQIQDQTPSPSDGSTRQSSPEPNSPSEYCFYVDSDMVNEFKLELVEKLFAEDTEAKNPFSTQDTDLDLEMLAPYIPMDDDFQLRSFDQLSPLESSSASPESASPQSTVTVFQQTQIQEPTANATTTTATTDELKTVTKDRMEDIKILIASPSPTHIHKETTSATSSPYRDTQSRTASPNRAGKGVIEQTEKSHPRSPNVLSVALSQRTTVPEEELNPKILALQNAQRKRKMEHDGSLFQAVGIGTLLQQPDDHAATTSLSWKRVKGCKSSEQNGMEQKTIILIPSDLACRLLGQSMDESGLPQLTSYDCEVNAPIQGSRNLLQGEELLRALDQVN
In short: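 RT-PCR/capillary electrophoresis fluorescence readout of reporter transcripts from endogenous-TF-driven cis elements in transfected HepG2 cells, 24 h exposure; activity fitted in both directions against DMSO controls.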

[15] = biological target: Hepatocyte nuclear factor 6 (Homo sapiens) (UniProt Q9UBC0); assay: ATG_HNF6_CIS: Attagene CIS-FACTORIAL HepG2 Assay for human Hepatocyte Nuclear Factor 6 (HNF6) (AID 2282952); settings: HepG2 Attagene cis-factorial HNF6 reporter transcription; actives raise or lower the signal
Chain of Hepatocyte nuclear factor 6 (Homo sapiens) (Q9UBC0 whole entry, looked up): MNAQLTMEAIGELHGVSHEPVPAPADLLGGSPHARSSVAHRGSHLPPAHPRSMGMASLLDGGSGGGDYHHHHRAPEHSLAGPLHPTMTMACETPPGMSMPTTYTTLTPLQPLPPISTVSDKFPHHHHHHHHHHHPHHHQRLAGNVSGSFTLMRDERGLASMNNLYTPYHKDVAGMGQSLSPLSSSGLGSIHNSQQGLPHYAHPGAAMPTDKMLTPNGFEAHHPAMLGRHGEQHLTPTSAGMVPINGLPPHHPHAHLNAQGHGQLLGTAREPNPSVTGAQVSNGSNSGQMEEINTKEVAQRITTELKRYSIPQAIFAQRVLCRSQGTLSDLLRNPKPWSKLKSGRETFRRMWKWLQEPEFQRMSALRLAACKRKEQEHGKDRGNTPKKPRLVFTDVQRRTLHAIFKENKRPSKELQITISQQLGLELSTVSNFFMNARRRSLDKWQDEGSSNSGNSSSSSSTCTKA
In short: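 Transiently transfected HepG2 cells expressing cis-regulated reporter transcription units were exposed to chemical for 24 h in a 24-well format. Reporter transcript abundance was determined by fluorescence capillary electrophoresis.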

[16] = biological target: Heat shock factor protein 1 (Homo sapiens) (UniProt Q00613); assay: ATG_HSE_CIS: Attagene CIS-FACTORIAL HepG2 Assay for human Heat Shock Transcription Factor 1 (HSE) (AID 2282953); settings: HepG2 HSE cis-reporter, Attagene RNA transcription; actives raise or lower the signal
Chain of Heat shock factor protein 1 (Homo sapiens) (Q00613 whole entry, looked up, the tested form may be a part): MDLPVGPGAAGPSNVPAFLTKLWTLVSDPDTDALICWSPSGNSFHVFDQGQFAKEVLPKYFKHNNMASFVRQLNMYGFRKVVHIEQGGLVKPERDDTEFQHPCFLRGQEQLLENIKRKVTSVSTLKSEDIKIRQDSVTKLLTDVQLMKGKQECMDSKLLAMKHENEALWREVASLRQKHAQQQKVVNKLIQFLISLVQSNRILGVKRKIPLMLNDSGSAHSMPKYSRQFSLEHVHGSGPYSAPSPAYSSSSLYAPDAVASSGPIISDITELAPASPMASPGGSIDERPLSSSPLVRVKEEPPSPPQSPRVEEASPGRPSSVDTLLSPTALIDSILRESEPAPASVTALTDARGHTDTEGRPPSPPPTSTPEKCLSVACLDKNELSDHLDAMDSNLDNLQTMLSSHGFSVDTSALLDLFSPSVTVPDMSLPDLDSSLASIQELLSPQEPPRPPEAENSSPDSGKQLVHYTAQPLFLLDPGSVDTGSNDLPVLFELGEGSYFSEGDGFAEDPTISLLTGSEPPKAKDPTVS
In short: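 Endogenous transcription factor activity captured via cis-promoter reporter units transfected into HepG2; treatment lasted 24 h. Fluorescence intensity of reporter fragments analysed with bidirectional curve fitting, DMSO baseline.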

[17] = ATG_MRE_CIS: Attagene CIS-FACTORIAL HepG2 Assay for human Metal Responsive Element (MRE) (AID 2282954); settings: HepG2 MRE cis-reporter transcription, Attagene multiplex; actives raise or lower the signal
In short: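 After a 24 h chemical exposure, transiently transfected HepG2 cells yield RNA whose reporter sequences are amplified, FAM-labelled and sized by capillary electrophoresis. Curves are fitted bidirectionally relative to DMSO.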

[18] = ATG_PBREM_CIS: Attagene CIS-FACTORIAL HepG2 Assay for human Phenobarbital-responsive Enhancer Module (PBREM) (AID 2282955); settings: HepG2 PBREM cis-reporter, Attagene multiplexed transcription; actives raise or lower the signal
In short: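 Reporter mRNA read by RT-PCR, 6-FAM primer extension, HpaI digestion and capillary electrophoresis. Transfected HepG2 cells, 24 h compound exposure. Gain or loss of signal fitted bidirectionally relative to DMSO baseline.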

[19] = biological target: Paired box protein Pax-6 (Homo sapiens) (UniProt P26367); assay: ATG_Pax6_CIS: Attagene CIS-FACTORIAL HepG2 Assay for human Paired Box 6 (PAX6) (AID 2282956); settings: HepG2 CIS-FACTORIAL PAX6 reporter transcription, RNA readout; actives raise or lower the signal
Chain of Paired box protein Pax-6 (Homo sapiens) (P26367 whole entry, looked up): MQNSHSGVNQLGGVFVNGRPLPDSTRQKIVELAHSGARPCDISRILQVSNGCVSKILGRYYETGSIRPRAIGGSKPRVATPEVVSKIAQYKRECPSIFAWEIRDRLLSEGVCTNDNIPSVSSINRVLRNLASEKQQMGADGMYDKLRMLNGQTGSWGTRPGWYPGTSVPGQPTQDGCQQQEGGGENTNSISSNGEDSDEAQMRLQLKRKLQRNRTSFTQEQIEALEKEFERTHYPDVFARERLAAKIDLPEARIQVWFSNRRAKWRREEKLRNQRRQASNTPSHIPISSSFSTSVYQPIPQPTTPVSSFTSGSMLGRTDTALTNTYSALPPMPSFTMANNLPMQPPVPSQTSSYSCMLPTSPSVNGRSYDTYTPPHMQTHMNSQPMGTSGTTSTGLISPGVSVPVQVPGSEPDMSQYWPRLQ
In short: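 HepG2 cells transiently transfected with cis-promoter-driven multiplexed reporter units sensing endogenous transcription factor activity; 24 h chemical exposure. Reporter mRNA quantified by RT-PCR, 6-FAM labelling, HpaI digestion and capillary electrophoresis; bidirectional fit versus DMSO baseline.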

[20] = ATG_PXRE_CIS: Attagene CIS-FACTORIAL HepG2 Assay for human Pregnane X Receptor Element (PXRE) (AID 2282957); settings: HepG2 Attagene CIS-FACTORIAL PXRE reporter, mRNA; actives raise or lower the signal
In short: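 Cis-element reporter mRNA in human hepatoma HepG2 cells is measured 24 h post-dosing by RT-PCR, primer-extension labeling and capillary electrophoresis; gain or loss of signal is fitted relative to DMSO.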

Structure (SMILES): CCCCCCCCC1CCC(=O)O1 (stereo not given)
- outcome [1]: inactive
- outcome [2]: inactive
- outcome [3]: inactive
- outcome [4]: inactive
- outcome [5]: inactive
- outcome [6]: inactive
- outcome [7]: inactive
- outcome [8]: inactive
- outcome [9]: inactive
- outcome [10]: inactive
- outcome [11]: inactive
- outcome [12]: inactive
- outcome [13]: inactive
- outcome [14]: inactive
- outcome [15]: inactive
- outcome [16]: inactive
- outcome [17]: inactive
- outcome [18]: inactive
- outcome [19]: inactive
- outcome [20]: inactive

Structure (SMILES): C=CC(=O)OCCN(CC)CC
- AC50 [1]: 54.4 µM (active)
- outcome [2]: inactive
- outcome [3]: inactive
- outcome [4]: inactive
- outcome [5]: inactive
- outcome [6]: inactive
- outcome [7]: inactive
- outcome [8]: inactive
- outcome [9]: inactive
- outcome [10]: inactive
- AC50 [11]: 44.3 µM (active)
- outcome [12]: inactive
- outcome [13]: inactive
- outcome [14]: inactive
- outcome [15]: inactive
- AC50 [16]: 152 µM (active)
- AC50 [17]: 62.9 µM (active)
- outcome [18]: inactive
- AC50 [19]: 58.9 µM (active)
- AC50 [20]: 66.9 µM (active)

Structure (SMILES): C=CC(C)(CCC=C(C)C)OC(C)=O (stereo not given)
- outcome [1]: inactive
- outcome [2]: inactive
- outcome [3]: inactive
- outcome [4]: inactive
- outcome [5]: inactive
- outcome [6]: inactive
- outcome [7]: inactive
- outcome [8]: inactive
- outcome [9]: inactive
- outcome [10]: inactive
- outcome [11]: inactive
- outcome [12]: inactive
- outcome [13]: inactive
- outcome [14]: inactive
- outcome [15]: inactive
- outcome [16]: inactive
- outcome [17]: inactive
- outcome [18]: inactive
- outcome [19]: inactive
- AC50 [20]: 22.8 µM (active)

Structure (SMILES): C=CC(F)(F)C(F)(F)C(F)(F)C(F)(F)F
- outcome [1]: inactive
- outcome [2]: inactive
- outcome [3]: inactive
- outcome [4]: inactive
- outcome [5]: inactive
- outcome [6]: inactive
- outcome [7]: inactive
- outcome [8]: inactive
- outcome [9]: inactive
- outcome [10]: inactive
- outcome [11]: inactive
- outcome [12]: inactive
- outcome [13]: inactive
- outcome [14]: inactive
- outcome [15]: inactive
- outcome [16]: inactive
- outcome [17]: inactive
- outcome [18]: inactive
- outcome [19]: inactive
- outcome [20]: inactive

Structure (SMILES): CCOC(C)=O
- outcome [1]: inactive
- outcome [2]: inactive
- outcome [3]: inactive
- outcome [4]: inactive
- outcome [5]: inactive
- outcome [6]: inactive
- AC50 [7]: 100 µM (active)
- outcome [7]: inactive
- outcome [8]: inactive
- outcome [10]: inactive
- outcome [11]: inactive
- outcome [12]: inactive
- outcome [13]: inactive
- outcome [14]: inactive
- outcome [15]: inactive
- outcome [16]: inactive
- outcome [17]: inactive
- outcome [18]: inactive
- outcome [19]: inactive
- outcome [20]: inactive
